# Measurements: paper PMC11062922 (Nature Chemical Biology, 2023)
# Like-named read-outs stand apart in the source and are kept apart here.
# Legend:
# GAK = tested on: GAK; parameters: species or system human, MV4-11 + K-562 + COLO205 + SK-N-BE2 + OVCAR-8; settings: read-out: apparent Kd, n = 1
# PKN3 [1] = tested on: PKN3; parameters: species or system human, MV4-11 + K-562 + COLO205 + SK-N-BE2 + OVCAR-8; settings: read-out: apparent Kd, compound concentrations: 100 nM and 1000 nM (sheet 'Samples'), n = 1;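 on IC50: NanoBRET target engagement in HEK293T cells transiently expressing full-length PKN3 with C-terminal NanoLuc, displacement of fluorescent tracer K5 (500 nM), BRET read after 2 h equilibration at 37 °C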
# RET = tested on: RET; parameters: species or system human, MV4-11 + K-562 + COLO205 + SK-N-BE2 + OVCAR-8; settings: read-out: apparent Kd, compound concentrations: 100 nM and 1000 nM (sheet 'Samples'), n = 1
# PKN3 [2] = settings: hek293t cells
# AAK1 = tested on: AAK1; parameters: species or system human, MV4-11 + K-562 + COLO205 + SK-N-BE2 + OVCAR-8; settings: read-out: apparent Kd, n = 1
# BMP2K = tested on: BMP2K; parameters: species or system human, MV4-11 + K-562 + COLO205 + SK-N-BE2 + OVCAR-8; settings: read-out: apparent Kd, n = 1
# CLK1 = tested on: CLK1; parameters: species or system human, MV4-11 + K-562 + COLO205 + SK-N-BE2 + OVCAR-8; settings: read-out: apparent Kd; compound concentrations: 100 nM and 1000 nM (sheet 'Samples'), CATDS: 2.2055974074076602E-2; n = 1
# CLK4 = tested on: CLK4; parameters: species or system human, MV4-11 + K-562 + COLO205 + SK-N-BE2 + OVCAR-8; settings: read-out: apparent Kd, n = 1
# CSNK2A1;CSNK2A3 = tested on: CSNK2A1;CSNK2A3; parameters: species or system human, MV4-11 + K-562 + COLO205 + SK-N-BE2 + OVCAR-8; settings: read-out: apparent Kd, n = 1
# CSNK2A2 = tested on: CSNK2A2; parameters: species or system human, MV4-11 + K-562 + COLO205 + SK-N-BE2 + OVCAR-8; settings: read-out: apparent Kd, n = 1
# FLT4 = tested on: FLT4; parameters: species or system human, MV4-11 + K-562 + COLO205 + SK-N-BE2 + OVCAR-8; settings: read-out: apparent Kd, n = 1
# GSK3A = tested on: GSK3A; parameters: species or system human, MV4-11 + K-562 + COLO205 + SK-N-BE2 + OVCAR-8; settings: read-out: apparent Kd, compound concentrations: 100 nM and 1000 nM (sheet 'Samples'), n = 1
# GSK3B = tested on: GSK3B; parameters: species or system human, MV4-11 + K-562 + COLO205 + SK-N-BE2 + OVCAR-8; settings: read-out: apparent Kd, compound concentrations: 100 nM and 1000 nM (sheet 'Samples'), n = 1
# MELK = tested on: MELK; parameters: species or system human, MV4-11 + K-562 + COLO205 + SK-N-BE2 + OVCAR-8; settings: read-out: apparent Kd, n = 1
# NUAK1 = tested on: NUAK1; parameters: species or system human, MV4-11 + K-562 + COLO205 + SK-N-BE2 + OVCAR-8; settings: read-out: apparent Kd, n = 1
# PAK4 = tested on: PAK4; parameters: species or system human, MV4-11 + K-562 + COLO205 + SK-N-BE2 + OVCAR-8; settings: read-out: apparent Kd, n = 1
# PKN1 = tested on: PKN1; parameters: species or system human, MV4-11 + K-562 + COLO205 + SK-N-BE2 + OVCAR-8; settings: read-out: apparent Kd, compound concentrations: 100 nM and 1000 nM (sheet 'Samples'), n = 1
# PRKAG1 = tested on: PRKAG1; parameters: species or system human, MV4-11 + K-562 + COLO205 + SK-N-BE2 + OVCAR-8; settings: read-out: apparent Kd, compound concentrations: 100 nM and 1000 nM (sheet 'Samples'), n = 1
# Q6ZSR9 = Q6ZSR9 (human, UniProt Q6ZSR9); parameters: species or system MV4-11 + K-562 + COLO205 + SK-N-BE2 + OVCAR-8; settings: read-out: apparent Kd, n = 1
# Q6ZSR9, sequence (Q6ZSR9 whole entry, looked up): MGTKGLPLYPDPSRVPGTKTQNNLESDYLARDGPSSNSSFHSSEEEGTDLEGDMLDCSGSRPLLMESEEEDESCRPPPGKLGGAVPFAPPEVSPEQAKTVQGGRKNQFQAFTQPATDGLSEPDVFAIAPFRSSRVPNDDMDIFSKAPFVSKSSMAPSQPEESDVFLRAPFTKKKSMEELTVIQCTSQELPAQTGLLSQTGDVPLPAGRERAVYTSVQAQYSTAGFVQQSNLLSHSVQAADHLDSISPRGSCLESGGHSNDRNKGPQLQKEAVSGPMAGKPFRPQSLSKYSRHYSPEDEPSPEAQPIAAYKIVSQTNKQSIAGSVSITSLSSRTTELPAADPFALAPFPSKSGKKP
# SIK2 = tested on: SIK2; parameters: species or system human, MV4-11 + K-562 + COLO205 + SK-N-BE2 + OVCAR-8; settings: read-out: apparent Kd, n = 1
# [3] = compound concentrations:100 nM and 1000 nM (sheet 'Samples')
structure (smiles),measurement,setting,value
CCn1c(-c2nonc2N)nc2c(-c3ccccc3)ncc(OCCCN)c21.CCn1c(-c2nonc2N)nc2c(-c3ccccc3)ncc(OCCCN)c21.O=C(O)C(F)(F)F.O=C(O)C(F)(F)F [GSK260205A],potency estimated from few doses,"GAK; compound concentrations: 100 nM and 1000 nM (sheet 'Samples'), CATDS: 2.96050281932086E-2",1380 nM
same,potency estimated from few doses,PKN3 [1]; CATDS: 0.85080270266883096,1.1 nM
same,potency estimated from few doses,RET; CATDS: 8.7615337764420001E-2,99.7 nM
same,IC50,"PKN3 [2]; read-out: Average, SD, n = 4",22.3 nM
same,IC50,PKN3 [2]; read-out: Rep 1,73.6 nM
same,IC50,PKN3 [2]; read-out: Rep 2,6.19 nM
same,IC50,PKN3 [2]; read-out: Rep 3,6.22 nM
same,IC50,PKN3 [2]; read-out: Rep 4,3.37 nM
Clc1cc(Cl)cc(Nc2ccnc(Nc3cc(Cl)cc(Cl)c3)n2)c1 [GSK175726A],potency estimated from few doses,"AAK1; compound concentrations: 100 nM and 1000 nM (sheet 'Samples'), CATDS: 1.17801193164304E-2",460 nM
same,potency estimated from few doses,"BMP2K; compound concentrations: 100 nM and 1000 nM (sheet 'Samples'), CATDS: 9.0184479884945195E-3",1240 nM
same,potency estimated from few doses,CLK1,111 nM
same,potency estimated from few doses,"CLK4; compound concentrations: 100 nM and 1000 nM (sheet 'Samples'), CATDS: 1.3138431378969501E-2",338 nM
same,potency estimated from few doses,"CSNK2A1;CSNK2A3; compound concentrations: 100 nM and 1000 nM (sheet 'Samples'), CATDS: 1.0484195430571001E-2",672 nM
same,potency estimated from few doses,"CSNK2A2; compound concentrations: 100 nM and 1000 nM (sheet 'Samples'), CATDS: 1.04904160104555E-2",671 nM
same,potency estimated from few doses,"FLT4; compound concentrations: 100 nM and 1000 nM (sheet 'Samples'), CATDS: 8.8646184270887406E-3",1350 nM
same,potency estimated from few doses,"GAK; compound concentrations: 100 nM and 1000 nM (sheet 'Samples'), CATDS: 2.44642148870544E-2",92.1 nM
same,potency estimated from few doses,GSK3A; CATDS: 1.64548846246832E-2,197 nM
same,potency estimated from few doses,GSK3B; CATDS: 1.50283486353895E-2,242 nM
same,potency estimated from few doses,"MELK; compound concentrations: 100 nM and 1000 nM (sheet 'Samples'), CATDS: 8.4068419636258301E-3",1790 nM
same,potency estimated from few doses,"NUAK1; compound concentrations: 100 nM and 1000 nM (sheet 'Samples'), CATDS: 1.3178024386402599E-2",335 nM
same,potency estimated from few doses,"PAK4; compound concentrations: 100 nM and 1000 nM (sheet 'Samples'), CATDS: 1.1864346361446201E-2",450 nM
same,potency estimated from few doses,PKN1; CATDS: 8.1278223120285105E-3,2200 nM
same,potency estimated from few doses,PKN3 [1]; CATDS: 9.6016767734474606E-3,940 nM
same,potency estimated from few doses,PRKAG1; CATDS: 2.2079366714636301E-2,110 nM
same,potency estimated from few doses,"Q6ZSR9; compound concentrations: 100 nM and 1000 nM (sheet 'Samples'), CATDS: 1.1627061095110299E-2",479 nM
same,potency estimated from few doses,RET; CATDS: 1.2674098851270001E-2,373 nM
same,potency estimated from few doses,"SIK2; compound concentrations: 100 nM and 1000 nM (sheet 'Samples'), CATDS: 1.3915634821930201E-2",291 nM
COc1ccc(-c2cc3c(N)ncnc3o2)cc1 [GW642138X],potency estimated from few doses,"AAK1; compound concentrations: 100 nM and 1000 nM (sheet 'Samples'), CATDS: 9.3740609603759906E-2",2100 nM
Nc1nc(Nc2ccccc2)cc(-c2ccc3c(N)n[nH]c3c2)n1 [GSK2225749A],potency estimated from few doses,AAK1; [3],130 nM
same,potency estimated from few doses,BMP2K; [3],554 nM
same,potency estimated from few doses,MELK; [3],823 nM
same,potency estimated from few doses,Q6ZSR9; [3],125 nM
CN(C)CCNC(=O)Nc1ccc(N(C)c2ccnc(Nc3ccc(CS(C)(=O)=O)cc3)n2)cc1.Cl [GW830900A],potency estimated from few doses,AAK1; [3],820 nM
same,potency estimated from few doses,BMP2K; [3],1220 nM
same,potency estimated from few doses,FLT4; [3],1240 nM
same,potency estimated from few doses,GAK; [3],1450 nM
same,potency estimated from few doses,NUAK1; [3],1750 nM
same,potency estimated from few doses,Q6ZSR9; [3],939 nM
O=C(O)C(F)(F)F.O=c1[nH]ccc2nc(N[C@@H]3CCNC3)nc(Nc3ccc4c(c3)S(=O)(=O)CC4)c12 [GSK2181306A],potency estimated from few doses,"AAK1; compound concentrations: 100 nM and 1000 nM (sheet 'Samples'), CATDS: 1.0213142208507E-2",800 nM
same,potency estimated from few doses,"BMP2K; compound concentrations: 100 nM and 1000 nM (sheet 'Samples'), CATDS: 1.9243702463248E-2",190 nM
same,potency estimated from few doses,"CLK4; compound concentrations: 100 nM and 1000 nM (sheet 'Samples'), CATDS: 8.1810149624153006E-3",1760 nM
same,potency estimated from few doses,"CSNK2A1;CSNK2A3; compound concentrations: 100 nM and 1000 nM (sheet 'Samples'), CATDS: 0.112951755046268",11.3 nM
same,potency estimated from few doses,"CSNK2A2; compound concentrations: 100 nM and 1000 nM (sheet 'Samples'), CATDS: 0.17006619432900399",6.46 nM
same,potency estimated from few doses,GSK3A; CATDS: 1.81293399995681E-2,213 nM
same,potency estimated from few doses,GSK3B; CATDS: 1.53717620719534E-2,296 nM
same,potency estimated from few doses,"MELK; compound concentrations: 100 nM and 1000 nM (sheet 'Samples'), CATDS: 8.8391559742386702E-3",1290 nM
same,potency estimated from few doses,"NUAK1; compound concentrations: 100 nM and 1000 nM (sheet 'Samples'), CATDS: 6.4011411937308901E-2",25.9 nM
same,potency estimated from few doses,"PAK4; compound concentrations: 100 nM and 1000 nM (sheet 'Samples'), CATDS: 3.0355378859093798E-2",85 nM
same,potency estimated from few doses,PKN1; CATDS: 8.6733801464620904E-3,1380 nM
same,potency estimated from few doses,PRKAG1; CATDS: 1.1132465742589101E-2,629 nM
same,potency estimated from few doses,"Q6ZSR9; compound concentrations: 100 nM and 1000 nM (sheet 'Samples'), CATDS: 1.2146463936907201E-2",503 nM
same,potency estimated from few doses,RET; CATDS: 2.5699150815533801E-2,113 nM
same,potency estimated from few doses,"SIK2; compound concentrations: 100 nM and 1000 nM (sheet 'Samples'), CATDS: 1.23582822640132E-2",483 nM
Cc1cccc(Nc2nc(N[C@H]3CCNC3)ncc2C(N)=O)c1.Cl [GSK2197149A],potency estimated from few doses,AAK1; [3],64.6 nM
same,potency estimated from few doses,BMP2K; [3],540 nM
same,potency estimated from few doses,CSNK2A1;CSNK2A3; [3],2150 nM
same,potency estimated from few doses,GAK; [3],343 nM
same,potency estimated from few doses,NUAK1; [3],1690 nM
same,potency estimated from few doses,PAK4; [3],562 nM
same,potency estimated from few doses,Q6ZSR9; [3],85.6 nM
same,potency estimated from few doses,SIK2; [3],603 nM
CC(C)Oc1ccc2c(-c3ccnc(Nc4ccc(N5CCN(C)CC5)cc4)n3)cnn2n1 [GW696155X],potency estimated from few doses,AAK1; [3],35.4 nM
same,potency estimated from few doses,BMP2K; [3],344 nM
same,potency estimated from few doses,CLK4; [3],1570 nM
same,potency estimated from few doses,CSNK2A1;CSNK2A3; [3],416 nM
same,potency estimated from few doses,CSNK2A2; [3],201 nM
same,potency estimated from few doses,GAK; [3],454 nM
same,potency estimated from few doses,NUAK1; [3],1030 nM
same,potency estimated from few doses,Q6ZSR9; [3],39.6 nM
same,potency estimated from few doses,SIK2; [3],781 nM
